Rows were chosen to be rich in hits. Some 4.2% of all compounds tested hit in one or more screens of this group.
tim23-1 inh – growth inhibitors of tim23-1 mutant yeast | AID 463212 | inhibition, % at 20 µM | S. cerevisiae tim23-1 growth, BacTiter-Glo luminescence, 24 h | 1.3% of 330,000 active;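 active means growth inhibition of the mutant yeast at or above 50%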;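 further: temperature-sensitive mutant grown at 25 °C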
TIM10 inh – inhibits growth of TIM10 yeast strain | S. cerevisiae TIM10 strain growth, BacTiter-Glo luminescence, 24 h | inhibition, % at 10 µM | 1.4% of 330,000 active | AID 463195;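 active means inhibition of 40% or more at the single tested concentration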;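 further: wild-type TIM10 isogenic control strain grown at permissive 25 °C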
PfHsp90 set2 – growth inhibition of yeast expressing Plasmodium Hsp90; 0.32% of 310,000 active; S. cerevisiae expressing PfHsp90, BacTiter-Glo ATP, 48 h; yeast lacking PDR1 and PDR3 efflux regulators; inhibition, % at 9.4 µM;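 active means every replicate shows inhibition above about 80%, whatever the replicate mean, limit read from the data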
NALP1 inh – NALP1 inhibition. S. cerevisiae NALP1/ASC/caspase-1 growth, X-gal OD620, 72 h. inhibition, % at 10 µM. 0.61% of 280,000 active. AID 2071; in the data active means inhibition mostly above about 24%, no sharp cut-off; inactive means mostly below about 32%
NALP3 yeast inh – blocks the NALP3 inflammasome reconstituted in yeast. Yeast reconstituted NLRP3/ASC/caspase-1, beta-gal luminescence, 24 h. inhibition, % at 10 µM. 0.39% of 330,000 active. AID 2825;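 active means inhibition of 50% or more; inactive means inhibition below 50%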
tim10-1 inh – tim10-1 yeast growth inhibition; S. cerevisiae tim10-1 ts strain growth, BacTiter-Glo, 24 h; 2.2% of 330,000 active; inhibition, % at 20 µM;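 active means inhibition of at least 40%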;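 further: mutant grown at 25 °C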
A number is an active result; i = inactive; nt = no result shown.

SMILES	tim23-1 inh	TIM10 inh	PfHsp90 set2	NALP1 inh	NALP3 yeast inh	tim10-1 inh
Cc1ccc(-n2c(Cl)c(Cl)nc(Cl)c2=O)cc1	nt	nt	105	124	nt	nt
COC(=O)C(=C/C=C/N1CCOCC1)C(=O)OC	i	i	nt	i	i	i
CC(=O)Nc1ccc(SCC(=O)Nc2cc(C)on2)cc1	i	i	i	i	i	i
O=C(Nc1ccccc1)Nc1cccc(C(F)(F)F)c1	i	i	i	i	i	i
Cc1sc2nc(SCc3ccccc3)n(Cc3ccco3)c(=O)c2c1C	i	i	i	i	i	i
C=CCN(C(=O)CNC(=O)c1cccs1)C(C(=O)NC1CCCCC1)c1cccnc1 (stereo not given)	i	i	i	i	i	i
Cc1ccc(N2C(=O)C3C4C=CC(CNC(=S)N5CCN(c6cccc(C)c6)C(C)C5)(O4)C3C2=O)cc1 (stereo not given)	i	i	105	i	i	i
O=C(COc1ccc([N+](=O)[O-])cc1Cl)NCCc1ccccc1	i	i	i	73	i	i
O=S(=O)(c1cccc(COc2ccc(Cl)cc2Cl)c1)N1CCOCC1	i	i	i	i	i	i
Cc1cc(C)c2cc(CN(CCN(C)C)C(=O)Nc3ccccc3Cl)c(=O)[nH]c2c1	i	i	i	28	i	i
O=C(CCc1ccccc1)NC(=S)Nc1cccc(C(=O)O)c1	i	i	i	i	i	i
O=C(NCc1cccs1)c1cccnc1Cl	i	i	i	i	i	i
Cc1ccc(Nc2nc(N)c([N+](=O)[O-])c(N3CCCC(C)C3)n2)cc1C (stereo not given)	i	i	132	i	i	i
Cc1ccc(-n2c(SCC(=O)N3CCOCC3)nc(O)c(Cc3ccccc3)c2=O)cc1	i	i	i	i	i	i
O=S(=O)(c1ccc(Cl)s1)N1CCC(Cc2ccccc2)CC1	i	i	i	40.4	i	i
O=[N+]([O-])c1cc(S(=O)(=O)N2CCCCCC2)ccc1F	nt	nt	i	78.6	nt	nt
C=CCOC(=O)C1=C(C)Nc2[nH]c(=O)[nH]c(=O)c2C1c1ccccc1 (stereo not given)	i	i	i	29	i	i
Cc1cccc(NC(=O)C2C3C=CC(O3)C2C(=O)O)c1C (stereo not given)	i	i	i	i	i	i
N#CC1(C(N)=O)OC12CCS(=O)(=O)c1ccccc12 (stereo not given)	nt	nt	i	nt	nt	nt
COc1ccc(C2=CC(c3ccc(OC)c(OC)c3)NC(=S)N2)cc1 (stereo not given)	i	i	i	i	i	i
CCOC(=O)NC(c1cccc(Cl)c1)C1CCCCCC1=O (stereo not given)	i	i	i	43.3	i	i
Fc1cccc(/C=C2\CCCC3=C2NC(=S)NC3c2cccc(F)c2)c1 (stereo not given)	i	i	i	i	i	i
COc1cccc(CN(C)C(=O)CSC(C)C(=O)Nc2cc(C)on2)c1OC (stereo not given)	i	i	i	nt	i	i
Cc1cc(O)c(C(C)C)cc1N=Nc1ccccc1C(=O)O	i	i	i	38	i	i
CCOC(=O)N1CCN(C(=O)CN(C2CCCCC2)S(=O)(=O)c2ccc(F)cc2)CC1	i	i	i	38	i	i
SMILES	tim23-1 inh	TIM10 inh	PfHsp90 set2	NALP1 inh	NALP3 yeast inh	tim10-1 inh
Cc1ccc(C23CCC(=O)N2C(C(=O)O)CS3)c(C)c1 (stereo not given)	i	i	i	i	i	i
O=C1NCCN/C1=C\C(=O)c1ccc(Cl)cc1	i	i	nt	39	i	i
CN(CC(=O)NCc1ccccc1)S(=O)(=O)c1cnc[nH]1	i	i	i	44.9	i	i
CN(Cc1ccno1)Cc1cn(Cc2ccccc2)nc1-c1ccc2c(c1)OCO2	i	i	i	29	i	i
O=C1/C(=C/c2cccnc2)CCC/C1=C\c1cccnc1	nt	nt	nt	78	nt	nt
Cc1ccc(-c2cc(-c3ccc(C)o3)nc(N)c2C#N)cc1	i	i	i	i	i	i
Cc1ccc(C)c(SCC(=O)Nc2cccnc2Cl)c1	i	i	i	33	i	i
NC(=O)c1c(NC(=O)CSc2nc3c(c(C(F)(F)F)n2)CCc2ccccc2-3)sc2c1CCCC2	i	i	i	nt	i	i
CCOC(=O)COn1c(=O)c(-c2ccc(Br)cc2)[n+]([O-])c2ccccc21	i	i	i	i	i	i
COCc1ccc(-c2c(-c3ccccc3OC)sc3cc4c(cc23)OCO4)cc1	i	i	i	nt	i	i
O=C(c1ccc2nc[nH]c2c1)N1CCN(c2cccc(C(F)(F)F)c2)CC1	i	i	i	i	i	i
NNC(=S)NCc1cccnc1	i	i	i	74	i	i
O=C(COC(=O)/C=C/c1cccs1)Nc1cccc(S(=O)(=O)N2CCCC2)c1	i	i	i	i	i	i
Cc1ccc(S(=O)(=O)NC(=O)Nc2ccc(OC(F)F)cc2)cc1	i	i	i	35.8	i	i
CC(C)n1cc(-c2ccc(Cl)cc2)cc(C#N)c1=O	i	i	i	31	i	i
CCCC(=O)NC(c1cccs1)c1cc([N+](=O)[O-])c2cccnc2c1O (stereo not given)	nt	nt	i	i	nt	nt
O=C(C=P(c1ccccc1)(c1ccccc1)c1ccccc1)c1ccccc1-c1ccccc1C(=O)C=P(c1ccccc1)(c1ccccc1)c1ccccc1	nt	nt	145	nt	nt	nt
CCOc1ccc(S(=O)(=O)N(CC)CC(=O)NCc2cccnc2)cc1C	i	i	i	i	i	i
CCN(CC(=O)Nc1c(F)cccc1F)C(=O)c1cc(C)oc1C	i	i	nt	nt	i	i
Cc1cccc(N2C(=O)CC(Sc3ncn[nH]3)C2=O)c1 (stereo not given)	i	i	i	38	i	i
COc1ccccc1OCCNC(=O)c1ccc(Br)cc1	i	i	97.4	i	i	i
CCN(CC)/C(=N\S(=O)(=O)c1ccc(F)cc1)c1ccccc1	i	i	i	i	i	i
O=C(C(c1ccccc1)C(O)c1ccccc1)N1CCOCC1 (stereo not given)	nt	nt	i	nt	nt	nt
O=C1NCC(c2ccccc2)C1C(=O)N/N=C/c1ccc(Cl)s1 (stereo not given)	i	i	i	37	i	i
O=C(NCc1ccc2c(c1)OCO2)c1nc(Cn2cc([N+](=O)[O-])cn2)no1	i	i	i	i	i	i
COc1ccc(N=C2S/C(=C\c3ccc(C)o3)C(=O)N2CC(C)C)cc1	i	i	i	40	i	i
C=CCN(CC=C)C(=S)NC(=O)c1ccc(-c2ccccc2)cc1	i	i	i	38.9	i	i
Cc1cc(Oc2ccc(Cl)cc2)nc(-c2ccccc2O)n1	i	i	i	32	i	i
c1ccc(-c2nc(-c3cccs3)[nH]c2-c2ccccc2)cc1	i	i	i	i	i	i

From PubChem
